In the supplement of paper PMC6411743:
± gives the standard deviation of the averaged measurements. The full data set covers some 5,400 targets. This sample favours those with the largest changes.

Compound: Nc1nc2c(ncn2[C@@H]2O[C@H](COP(=O)(O)OP(=O)(O)OP(=O)(O)O)[C@@H](O)[C@H]2O)c(=O)[nH]1 [guanosine triphosphate]
Assay: NP40-soluble protein abundance relative to vehicle (solubility fold change) (ratio); higher = more soluble protein in presence of GTP
Protocol: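 Solubility proteome profiling in Jurkat crude lysate. Lysate was treated with Mg-GTP (0.1-10 mM) for 10 min at room temperature and 3 min at 37 °C, then solubilised with 0.8% NP40 and benzonase, followed by ultracentrifugation. Proteins were quantified by TMT10 LC-MS/MS; the value is the NP40-soluble abundance relative to the NP40-processed vehicle, from 3 independent experiments.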

Chain of UniProt O95644 (O95644 whole entry): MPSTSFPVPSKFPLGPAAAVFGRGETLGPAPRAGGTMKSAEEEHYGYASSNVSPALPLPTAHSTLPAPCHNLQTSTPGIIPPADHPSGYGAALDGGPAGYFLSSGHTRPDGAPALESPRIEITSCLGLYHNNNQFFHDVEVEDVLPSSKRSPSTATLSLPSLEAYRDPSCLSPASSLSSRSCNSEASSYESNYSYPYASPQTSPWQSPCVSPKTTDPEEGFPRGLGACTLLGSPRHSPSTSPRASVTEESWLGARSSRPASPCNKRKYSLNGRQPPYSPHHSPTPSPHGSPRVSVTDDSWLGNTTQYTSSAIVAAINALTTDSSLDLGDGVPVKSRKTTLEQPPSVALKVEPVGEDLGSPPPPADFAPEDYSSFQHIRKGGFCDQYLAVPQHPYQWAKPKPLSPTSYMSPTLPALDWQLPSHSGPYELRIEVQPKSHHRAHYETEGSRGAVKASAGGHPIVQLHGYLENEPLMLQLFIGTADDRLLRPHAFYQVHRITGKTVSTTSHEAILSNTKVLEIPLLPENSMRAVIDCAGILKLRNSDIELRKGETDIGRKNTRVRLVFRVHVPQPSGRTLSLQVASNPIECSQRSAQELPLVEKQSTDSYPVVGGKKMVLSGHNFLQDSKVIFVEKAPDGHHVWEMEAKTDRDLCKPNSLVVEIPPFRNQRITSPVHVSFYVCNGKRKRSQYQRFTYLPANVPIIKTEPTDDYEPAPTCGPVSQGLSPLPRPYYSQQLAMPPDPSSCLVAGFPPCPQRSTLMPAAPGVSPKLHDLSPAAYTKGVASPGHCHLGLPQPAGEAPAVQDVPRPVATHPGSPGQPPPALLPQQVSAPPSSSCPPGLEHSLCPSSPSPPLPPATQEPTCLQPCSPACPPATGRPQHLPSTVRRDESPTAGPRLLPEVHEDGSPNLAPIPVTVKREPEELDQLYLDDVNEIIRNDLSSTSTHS
Chain of UniProt O96008 (O96008 whole entry): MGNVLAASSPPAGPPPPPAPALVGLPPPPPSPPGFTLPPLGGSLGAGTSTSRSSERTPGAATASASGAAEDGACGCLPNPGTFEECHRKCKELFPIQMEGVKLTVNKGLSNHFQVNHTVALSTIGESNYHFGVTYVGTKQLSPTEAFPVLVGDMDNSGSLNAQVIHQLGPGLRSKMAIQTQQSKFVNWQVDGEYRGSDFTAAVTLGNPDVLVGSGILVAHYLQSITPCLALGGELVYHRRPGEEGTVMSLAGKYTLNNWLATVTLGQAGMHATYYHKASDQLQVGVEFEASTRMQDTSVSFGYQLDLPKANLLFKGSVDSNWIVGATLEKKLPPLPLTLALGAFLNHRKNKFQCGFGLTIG
Chain of UniProt O75143 (O75143 whole entry): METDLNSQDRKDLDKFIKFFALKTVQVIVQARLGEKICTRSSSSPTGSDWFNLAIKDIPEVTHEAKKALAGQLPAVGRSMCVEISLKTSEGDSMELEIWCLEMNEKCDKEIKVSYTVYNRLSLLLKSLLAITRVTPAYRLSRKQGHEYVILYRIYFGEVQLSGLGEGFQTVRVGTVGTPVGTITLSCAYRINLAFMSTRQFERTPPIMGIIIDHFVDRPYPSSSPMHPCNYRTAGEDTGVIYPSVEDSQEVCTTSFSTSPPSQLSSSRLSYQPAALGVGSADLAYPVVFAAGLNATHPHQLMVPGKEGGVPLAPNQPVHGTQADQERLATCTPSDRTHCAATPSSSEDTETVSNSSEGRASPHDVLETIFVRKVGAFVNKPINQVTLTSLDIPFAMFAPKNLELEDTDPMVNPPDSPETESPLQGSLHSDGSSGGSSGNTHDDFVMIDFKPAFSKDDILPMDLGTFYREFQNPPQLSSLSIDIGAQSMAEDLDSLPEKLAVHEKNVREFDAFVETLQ

Target	NP40-soluble protein abundance (concentration: 0.1mM)	NP40-soluble protein abundance (concentration: 0.5mM)	NP40-soluble protein abundance (concentration: 1mM)	NP40-soluble protein abundance (concentration: 2mM)	NP40-soluble protein abundance (concentration: 4mM)	NP40-soluble protein abundance (concentration: 6mM)	NP40-soluble protein abundance (concentration: 8mM)	NP40-soluble protein abundance (concentration: 10mM)
RPL21 (UniProt P46778)	0.981 ± 0.092	1 ± 0.082	1.05 ± 0.12	1.01 ± 0.14	0.914 ± 0.2	0.856 ± 0.19	0.72 ± 0.22	0.971 ± 0.23
HMGN4 (UniProt O00479)	1.08 ± 0.057	1.06 ± 0.12	1.02 ± 0.12	1.31 ± 0.04	1.83 ± 0.15	2.26 ± 0.16	1.51 ± 0.74	4.79 ± 0.19
TOMM40 (UniProt O96008)	1.01 ± 0.045	1.04 ± 0.031	0.953 ± 0.041	0.967 ± 0.018	0.946 ± 0.043	0.936 ± 0.037	0.939 ± 0.077	0.905 ± 0.061
UniProt O95644|O95644-10|O95644-11|O95644-2|O95644-3|O95644-4|O95644-5|O95644-6|O95644-8	1.01 ± 0.2	1.07 ± 0.094	1.25 ± 0.18	1.37 ± 0.17	1.31 ± 0.29	1.34 ± 0.19	1.17 ± 0.053	1.34 ± 0.3
UniProt O75143|O75143-2|O75143-5	0.993 ± 0.038	0.996 ± 0.042	1.01 ± 0.065	1.02 ± 0.081	0.967 ± 0.024	0.959 ± 0.088	0.937 ± 0.058	0.947 ± 0.041
